Hits are enriched below; roughly 2.7% of the tested compounds scored in any of these assays.
HepG2 tox: counter-screen for TGF-b inhibitors: cytotoxicity in HepG2 cells | HepG2 CAGA-GFP viability, ATP luminescence, 18 h | Potency, µM (series often up to 46.1 µM), for the others: at the highest dose activity change, negative = cytotoxicity, actives largely listed as cytotoxic | hit rate 0.76% among 410,000 | AID 588856
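CellTiter-Glo luminescence gave cytotoxicity after 18 hours at 37 degrees C. The cells were HepG2 CAGA-GFP in 1% FBS DMEM, stimulated with 500 pg/mL TGF-beta after compound addition. %Activity was normalised to no-cell wells (complete cell-killing) and DMSO (no toxicity), and curves were fitted and classified.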
ATXN2 expr inh: inhibitors of ATXN2 expression | hit rate 0.72% among 360,000 | AID 1745845 | Potency, µM (series often up to 57 µM), without a hit: at the highest dose activity change, negative = inhibition, most hits filed as inhibitors | HEK-293 ATXN2-luciferase reporter, luminescence, 24 h; further: on the % scale 0 is the no-effect control and ±100 the full control effect; nearly all actives have a fitted effect of over 55% in size
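ATXN2-luciferase reporter cells (luciferase flanked by upstream and downstream ATXN2 gene portions) were treated 24 h at 37 °C with compounds at up to 57 uM. SteadyGlo luminescence gave expression; GF-AFC fluorescence gave viability.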
ATXN viability: cell viability loss in ATXN counter-screen | hit rate 0.49% among 400,000 | AID 651635 | Potency, µM (top dose mostly 56.7 µM), actives largely listed as cytotoxic | S2 cells (HEK-293 line with an ATXN2-luciferase reporter) viability, CellTiter-Fluor protease fluorescence, 24 h; further: nearly all actives have a fitted effect of over 40% in size
TGFb inhibitor: blocks TGF-b signaling; HepG2 CAGA-GFP TGF-b/SMAD3 reporter, GFP fluorescence, 18 h; TGF-beta stimulated, 500 pg/mL final; Potency, µM (series often up to 46.1 µM), inactives show at the top dose activity, negative = inhibition, actives largely listed as inhibitors; hit rate 1.2% among 410,000; further: on the % scale 0 is the no-effect control and ±100 the full control effect; nearly all actives have a fitted effect of over 65% in size
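GFP signal (ex488/em500-530) from TGF-beta-stimulated HEPG2 CAGA-GFP cells, 500 pg/mL final, 18 h at 37 degrees C in DMEM plus 1% FBS, normalized to unstimulated and DMSO-stimulated controls.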
ALOX12 inh: inhibitors of human 12S-lipoxygenase ALOX12 | purified 12hLO, xylenol orange hydroperoxide absorbance | hit rate 1.1% among 580,000 | P18054 | AID 1671190 | Potency, µM (top dose mostly 108 µM), without a hit: at the top dose activity change, negative = inhibition, most hits filed as inhibitors; further: on the % scale 0 is the no-effect control and ±100 the full control effect
Target sequence (P18054 whole entry, looked up): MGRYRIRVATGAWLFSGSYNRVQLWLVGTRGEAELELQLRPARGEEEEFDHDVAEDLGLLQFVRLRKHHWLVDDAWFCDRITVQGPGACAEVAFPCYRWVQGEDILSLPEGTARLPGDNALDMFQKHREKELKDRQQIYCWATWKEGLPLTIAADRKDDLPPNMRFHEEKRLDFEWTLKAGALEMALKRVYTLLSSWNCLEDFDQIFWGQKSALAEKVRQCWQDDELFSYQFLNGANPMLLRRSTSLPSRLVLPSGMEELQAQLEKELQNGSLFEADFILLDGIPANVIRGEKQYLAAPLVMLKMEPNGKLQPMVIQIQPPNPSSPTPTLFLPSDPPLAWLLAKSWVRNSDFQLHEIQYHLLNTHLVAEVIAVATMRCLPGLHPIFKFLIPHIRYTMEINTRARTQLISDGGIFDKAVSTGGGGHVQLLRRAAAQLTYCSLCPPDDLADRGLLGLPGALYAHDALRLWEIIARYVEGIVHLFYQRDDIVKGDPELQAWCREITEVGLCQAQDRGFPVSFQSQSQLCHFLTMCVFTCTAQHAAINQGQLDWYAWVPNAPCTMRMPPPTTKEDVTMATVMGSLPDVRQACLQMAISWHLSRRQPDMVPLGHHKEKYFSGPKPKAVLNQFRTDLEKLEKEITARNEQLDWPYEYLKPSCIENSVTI
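Hydroperoxide product was detected by ferrous iron/xylenol orange as the 573 to 405 nm absorbance ratio. Arachidonic acid at 40 uM (final) was turned over for 30 min at room temperature by 150 nM human 12hLO, pH 7.0 Hepes buffer, after 15 min compound preincubation.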
Starred values were filed as active, the others as inactive; i = inactive; ? = inconclusive; . = no result shown; [ ] = remark or other dose. The call rests on the fitted dose curve; in most records, active means well fitted curve in the direction sought with a large enough effect; inconclusive means small, poorly fitted or top-dose-only effect, or another doubt; inactive means no such curve, though single readings can be large; an effect the other way counts as inactive or inconclusive. Potency means the concentration at half of the fitted maximal effect.

SMILES	HepG2 tox	ATXN2 expr inh	ATXN viability	TGFb inhibitor	ALOX12 inh
Cc1cccc(C(=O)NCC(O)(c2ccccc2)C(F)(F)F)c1 (stereo not given)	.	.	.	.	-2%
Cc1ccc(/C(C#N)=C\c2cccn2C)cc1	.	.	.	.	45µM*
CCc1ccccc1NC(=O)c1ccc2c(Cl)c3c(nc2c1)CCCC3	.	.	.	.	-21%
Cc1ccc(-n2[nH]c(=O)c(-c3ccccn3)c2C)cc1	-18%	1.8µM*	i	3%	0%
O=C(COc1ncnc2ccccc12)N(Cc1ccccc1)Cc1ccccc1	.	.	.	.	-25%
CCOc1ccc(CSCCNC(=S)Nc2ccc(OC)cc2)cc1	-26%	.	?	?	45µM*
COc1ccc(-c2csc3nc[nH]c(=O)c23)cc1OC	-18%	3%	i	6%	79%
O=C(NCCc1ccc(Cl)cc1)c1ccc(Cn2c(=O)c3cccn3c3cccnc32)cc1	-60%	.	.	11µM*	-4%
O=C(N/N=C(\c1ccccc1)c1cccnc1)C(O)(c1ccccc1)c1ccccc1	11µM*	0%	i	-15%	68%
CC(C)C(CNC(=O)c1n[nH]c(=O)c2ccccc12)N(C)C (stereo not given)	.	.	.	.	-2%
O=c1c2ccccc2c(-c2nnc(SCCO)o2)nn1Cc1ccccc1	.	.	.	.	14%
CC(C#N)Sc1nc(-c2cccs2)cc(C(F)(F)F)c1C#N (stereo not given)	.	.	.	.	-19%
CC(C)(C)CC(C)(C)N=C1Nc2ccccc2N[C@]12C[C@H]1CCCC(=O)N3CC[C@@H](C2)[C@@H]13	-24%	.	.	?	.
CCOc1ccc(S(=O)(=O)Nc2ccc3oc(C)c(C(=O)OCCOC)c3c2)cc1	-17%	-32%	?	?	?
CCCCN(CCCNC(=S)NCCCc1cnc[nH]1)c1ccc(Br)cn1	-41%	?	18µM*	?	?
CCOc1ccc(N2C(=O)c3n[nH]c(-c4cccs4)c3C2c2cccc(F)c2)cc1 (stereo not given)	11µM*	?	.	?	-21%
COc1ccc(CCNC(=S)NC(=O)c2ccc(Br)cc2)cc1OC	-28%	?	i	-25%	28µM*
Cc1nc2ccc(NC(=O)N(C)c3ccccc3)cc2s1	-1%	2%	i	2%	-15%
CCOC(=O)c1c(C)n(CCNC(C)=O)c2ccc(OC)cc12	-17%	7%	i	-2%	-12%[57.4 µM]
COc1ccc(-c2nc(N=Nc3ccc(O)cc3)n[nH]2)cc1	3%	-8%	8.9µM*	-11%	?
Cl/C(=C/c1ccc(Cl)cc1)c1ncc(-c2ccc(Cl)cc2)o1	.	.	.	.	35µM*
NC(c1ccccc1)c1csc(Nc2cc(Oc3ccccc3)ncn2)n1 (stereo not given)	11µM*	0%	?	?	35µM*
N=C1/C(=C/c2ccc(-c3cccc(C(=O)O)c3)o2)C(=O)N=C2SC=C(c3ccccc3)N12	-39%	8%	i	-14%	28µM*
COC(=O)c1cc(C(=O)OCCCC(=O)c2ccc(F)cc2)cc([N+](=O)[O-])c1	.	.	.	.	35%
c1ccc(C2[C@H]3CN(Cc4cccnc4)[C@H](c4ccccc4)C34CC2(c2cccnc2)C4)cc1 (stereo not given in full)	-58%	-14%	?	14µM*	17%
SMILES	HepG2 tox	ATXN2 expr inh	ATXN viability	TGFb inhibitor	ALOX12 inh
COc1ccc(N2C(=O)CC(Sc3nc4ccccc4s3)C2=O)cc1OC (stereo not given)	-30%	.	32µM*	-3%	-2%
CCCCN(C)C(=O)C1CCN(C/C(C)=C/c2ccccc2)CC1	-19%	-15%	?	3%	?
CC(C)(CNC(=O)C1(c2ccc(F)cc2)CCC1)C(N)=O	.	.	.	.	-21%
CC1CCN(S(=O)(=O)c2cn(CC(=O)Nc3cccc(C(F)(F)F)c3)c(=O)c3ccccc23)CC1	-32%	-29%	?	13µM*	0%
O=[N+]([O-])c1cccc(N=Cc2ccncc2)c1	.	.	.	.	41%
CCC(CC)NC(=O)Cn1c(=O)c2c(ncn2CCOC)n(Cc2ccccc2)c1=O	.	.	.	.	-23%
Cc1ccc(NNS(=O)(=O)c2ccc(C)cc2)cc1	-14%	1%	i	7%	2.8µM*
CCc1nc(NCCN2CCOCC2)c2oc3ccccc3c2n1	-11%	3%	i	13%	14µM*
NS(=O)(=O)c1cccc2c1C(=O)c1cccc(O)c1C2=O	.	3.1µM*	.	.	-17%[57.4 µM]
COc1ccccc1CNc1nc(NCc2ccccc2)nc2ccsc12	-37%	?	?	18µM*	?
Cc1cccc(Cn2cccc2CNS(=O)(=O)c2ccc(C)c(C)c2)c1	-106%	?	i	18µM*	?
COc1cccc(NC(=O)Cn2c(CCC(=O)O)ccc2-c2ccc(C)cc2)c1	16µM*	.	i	?	-4%
CC1CCCCN1C(=O)CSc1nc2ccsc2c(=O)n1-c1cc(F)cc(F)c1 (stereo not given)	.	.	.	.	2%
N#C/C(=C/c1ccc(OCc2ccccc2C#N)cc1)c1cccc(F)c1	.	.	.	.	3%
O=C(O)c1ccccc1/C=N/NC(=O)c1cc(-c2ccco2)nc2ccccc12	-17%	?	?	-21%	?
CN1CCC(Nc2ncc3ncnc(Nc4ccc(F)c(Cl)c4)c3n2)CC1	.	28µM*	?	.	?
Cn1cnc([N+](=O)[O-])c1S(=O)(=O)Oc1ccc(Cl)cc1	22µM*	?	.	?	1%
O=C(CSc1cccc2cccnc12)Nc1ccc(S(=O)(=O)N2CCOCC2)cc1	-175%	13µM*	11µM*	?	-12%
Cc1cccc2nc(CSc3nnc(N4CCCC4)n3-c3cccc(Cl)c3)cn12	.	.	.	.	2%
C/C(=N\NC(=S)NC1CCCCC1)c1ccc(OC(F)F)cc1OC(F)F	4%	-2%	i	?	28µM*
Cc1ccc(C)c(NC(=S)NC(NC(=O)Cc2cccc3ccccc23)C(Cl)(Cl)Cl)c1 (stereo not given)	2.8µM*	18µM*	16µM*	3.5µM*	?
Cc1ccc(CNC(=O)Cn2c(SCC(=O)Nc3ccc(F)cc3)nc3ccccc32)cc1	7.1µM*	?	?	?	-21%
CCCCCCOc1ccc(/C(C)=N/NC2=NCCN2)cc1[N+](=O)[O-]	20µM*	.	18µM*	?	-14%
CC(=O)Nc1ccc(NC(=O)CSc2ccc(-c3ccc4c(c3)OCO4)nn2)cc1	-11%	6%	i	3%	?
COc1ccccc1NC(=S)NCc1ccc(Cl)cc1	-9%	-12%	i	0%	11µM*
Cc1nnc(N2CCC(C(=O)NCCc3ccccc3Cl)CC2)c2nn(-c3ccccc3)c(C)c12	-54%	-36%	?	?	-18%
COc1ccc(OC)c(-n2c(=O)c(C#N)cc3c(=O)n4cccc(C)c4nc32)c1	.	.	.	.	-17%
Cc1nc2c(c(-c3ccc(Cl)cc3)n1)CN([S+](=O)([O-])c1ccccc1)CC2	.	.	.	.	11%
COc1ccc(F)c(F)c1C(=O)c1cnc(NC2CCN(S(C)(=O)=O)CC2)nc1N	.	2.7µM*	.	.	-2%[57.4 µM]

High-throughput results as filed in PubChem.
